Most compounds without a hit are left out; they make up all but 3.5% or so of the library.
14-3-3 Bad PPI = inhibitors of 14-3-3 zeta/Bad binding, primary screen, biochemical, TR-FRET, bovine 14-3-3 zeta; 14-3-3 protein zeta/delta (Bos taurus), P63103; TR-FRET 14-3-3zeta/Dy647-pBad peptide displacement, 1 h; inhibition, % at 21.7 µM; 220,000 tested, 0.71% active;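 active means inhibition above about 70%, limit read from the data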;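 further: 0% = full 14-3-3 plus peptide FRET controls and 100% = background without 14-3-3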
Mcl-1 Bim block = inhibitors of Bim peptide binding to Mcl-1, primary screen, biochemical, bead-based flow cytometry, multiplex. Bim peptide-Mcl-1 binding. inhibition, % at 10 µM. 190,000 tested, 0.1% active. Induced myeloid leukemia cell differentiation protein Mcl-1 (Homo sapiens), Q07820. AID 1009, 2008; in the data active means inhibition above about 40%;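 further: 0% = no compound tracer wells and 100% = peptide blocker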
Mcl1-Noxa inh = Mcl-1/Noxa binding inhibitors, primary screen, biochemical, TR-FRET, 1536-well. Induced myeloid leukemia cell differentiation protein Mcl-1 (Homo sapiens), Q07820. TR-FRET Mcl-1/Noxa peptide binding, 2 h. inhibition, % at 21.7 µM. 220,000 tested, 1.5% active;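 active means compounds that cut the protein-peptide binding signal by more than 50% relative to plate controls in a single-dose test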;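 further: His-tagged Mcl-1 with rhodamine Noxa BH3 peptide and terbium anti-His antibody; 0% = Mcl-1 plus Noxa peptide wells and 100% = peptide-only wells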
eIF4E 4G PPI = eIF4E–eIF4G protein interaction inhibitors, primary screen, biochemical, uHTS, TR-FRET, eIF4GI fragment; Eukaryotic translation initiation factor 4E (Mus musculus) + Eukaryotic translation …; TR-FRET eIF4E-eIF4GI(517-606) binding, 2 h; inhibition, % at 21.7 µM; 220,000 tested, 0.37% active; AID 782, 2007;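 active means inhibition above about 30%, limit read from the data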;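 further: 0% = full FRET control wells and 100% = background wells lacking eIF4GI fragment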
Target sequence (P63073 whole entry, looked up, the tested form may be a part): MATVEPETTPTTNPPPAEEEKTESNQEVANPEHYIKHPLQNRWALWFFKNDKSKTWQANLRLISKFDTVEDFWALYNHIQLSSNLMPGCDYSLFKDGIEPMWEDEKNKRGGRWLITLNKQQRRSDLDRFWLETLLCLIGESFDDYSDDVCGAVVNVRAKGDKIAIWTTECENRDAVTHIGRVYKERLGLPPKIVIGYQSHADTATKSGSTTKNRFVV
Target sequence (Q04637 whole entry, looked up, the tested form may be a part): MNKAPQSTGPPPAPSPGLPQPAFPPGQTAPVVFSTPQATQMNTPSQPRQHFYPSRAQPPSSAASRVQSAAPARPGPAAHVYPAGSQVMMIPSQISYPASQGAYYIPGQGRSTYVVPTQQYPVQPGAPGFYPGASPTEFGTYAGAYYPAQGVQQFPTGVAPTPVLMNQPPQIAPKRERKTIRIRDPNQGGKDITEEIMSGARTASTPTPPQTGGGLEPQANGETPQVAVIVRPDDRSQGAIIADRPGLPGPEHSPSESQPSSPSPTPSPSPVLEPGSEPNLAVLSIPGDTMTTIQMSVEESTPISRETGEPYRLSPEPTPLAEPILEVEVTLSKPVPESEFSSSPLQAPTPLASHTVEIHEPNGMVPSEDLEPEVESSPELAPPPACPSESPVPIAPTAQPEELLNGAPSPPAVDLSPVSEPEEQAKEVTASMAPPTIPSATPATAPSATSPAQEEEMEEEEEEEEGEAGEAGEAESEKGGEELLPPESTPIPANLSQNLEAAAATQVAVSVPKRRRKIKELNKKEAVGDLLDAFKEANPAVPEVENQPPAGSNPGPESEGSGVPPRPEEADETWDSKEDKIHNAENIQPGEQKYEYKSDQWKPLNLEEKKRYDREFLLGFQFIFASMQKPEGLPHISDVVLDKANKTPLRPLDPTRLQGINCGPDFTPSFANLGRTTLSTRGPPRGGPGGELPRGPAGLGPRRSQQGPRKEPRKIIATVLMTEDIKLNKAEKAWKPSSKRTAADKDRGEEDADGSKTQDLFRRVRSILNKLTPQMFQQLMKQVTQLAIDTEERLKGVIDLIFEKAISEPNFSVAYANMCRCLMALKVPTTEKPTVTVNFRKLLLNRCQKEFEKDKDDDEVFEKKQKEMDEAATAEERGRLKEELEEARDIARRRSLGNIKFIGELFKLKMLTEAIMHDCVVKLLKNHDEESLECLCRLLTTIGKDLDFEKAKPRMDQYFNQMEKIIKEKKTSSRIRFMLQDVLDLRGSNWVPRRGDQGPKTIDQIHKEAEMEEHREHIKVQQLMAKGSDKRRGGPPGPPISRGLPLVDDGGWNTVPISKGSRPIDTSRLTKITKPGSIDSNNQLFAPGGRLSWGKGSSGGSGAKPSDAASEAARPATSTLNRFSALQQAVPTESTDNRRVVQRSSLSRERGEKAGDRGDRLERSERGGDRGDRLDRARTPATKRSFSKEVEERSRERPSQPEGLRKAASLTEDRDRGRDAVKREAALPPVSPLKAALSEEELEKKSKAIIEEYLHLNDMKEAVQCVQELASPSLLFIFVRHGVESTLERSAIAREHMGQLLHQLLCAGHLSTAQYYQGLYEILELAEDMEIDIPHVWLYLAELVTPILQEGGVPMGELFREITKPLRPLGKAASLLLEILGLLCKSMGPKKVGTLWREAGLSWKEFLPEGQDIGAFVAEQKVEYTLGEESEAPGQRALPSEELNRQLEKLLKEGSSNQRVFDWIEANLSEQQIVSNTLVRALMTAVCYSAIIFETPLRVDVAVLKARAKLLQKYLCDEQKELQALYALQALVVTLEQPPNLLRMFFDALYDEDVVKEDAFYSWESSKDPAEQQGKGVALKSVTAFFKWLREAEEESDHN
Hck-Nef inh = inhibitors of Nef-activated human Hck kinase, primary screen, biochemical, Z-Lyte FRET, 384-well, Hck-YEEI. Recombinant Hck-YEEI plus Nef, Z-Lyte FRET kinase assay. inhibition, % at 20 µM. 220,000 tested, 0.68% active. AID 463187, 2010. Tyrosine-protein kinase HCK (Homo sapiens), P08631;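 active means Hck-Nef kinase inhibition above about 50%, limit read from the data; inactive means inhibition below that limit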;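 further: 0% = DMSO with Hck plus Nef and 100% = Hck alone without Nef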
Mcl1 Bid PPI = Mcl-1/Bid binding inhibitors, primary screen, biochemical, TR-FRET, 1536-well | 220,000 tested, 0.97% active | Induced myeloid leukemia cell differentiation protein Mcl-1 (Homo sapiens), Q07820 | inhibition, % at 21.7 µM | TR-FRET Mcl-1/Bid-Dy647 peptide binding;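 active means compounds that cut the binding signal by more than half at the single screening dose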;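 further: His-tagged Mcl-1 with europium anti-His antibody binding Bid BH3 peptide; 0% = Mcl-1 plus peptide wells and 100% = peptide-only wells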
Hck Nef conf = retest of Hck:Nef kinase inhibitor hits, confirmation, biochemical, Z-Lyte FRET, 384-well, p-Tyr peptide counterscreen. Recombinant Hck-YEEI:Nef, Z-Lyte FRET kinase assay. 1,300 tested, 28% active. AID 463188, 2010. calls only at 10 µM. shares compounds with Hck-Nef inh;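 active means average inhibition of at least 50%, with Z-scores no higher than 3 in both the phospho-tyrosine peptide and fluorescence counterscreens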
* marks the source's active call; other numbers are inactive results; i = inactive; / = not tested or not shown; + = active, no number.

SMILES	14-3-3 Bad PPI	Mcl-1 Bim block	Mcl1-Noxa inh	eIF4E 4G PPI	Hck-Nef inh	Mcl1 Bid PPI	Hck Nef conf
CSC[C@@H]1NC(=S)N(c2ccc(C)cc2)C1=O	-2.8	0.0	4.2	-2.7	4.8	-65.4	/
c1ccc(-c2noc(CN3CCCC(OCc4ccccn4)C3)n2)cc1 (stereo not drawn)	-12.8	-1.0	8.3	-4.6	21.5	4.6	/
O=C1N=c2ccccc2=C1c1sc(=S)n(Cc2ccccc2Cl)c1O	-8.5	/	3.2	1.6	23.7	-22.1	/
CCCC(=O)Nc1ccccc1Sc1ncnc2scc(-c3ccccc3)c12	-20.7	-4.0	8.3	5.7	2.8	-2.4	/
Cc1nc2c3c(sc2c(=O)[nH]1)NC(=O)CC3c1ccccc1Cl (stereo not drawn)	-0.1	/	26.5	1.5	-0.2	-12.8	/
Cc1cc(C2=NNC(=Nc3ccc(S(=O)(=O)N4CCOCC4)cc3)SC2)c(C)n1C	16.3	/	72.0*	9.5	62.7*	-41.6	i
Cc1nc(NC(=O)c2ccccc2)sc1-c1csc(Nc2cccc(Cl)c2)n1	86.5*	0.0	98.3*	22.9	1.2	94.3*	/
CC(C)n1cnc2c(Nc3cccc(F)c3)nc(NCCO)nc21	-2.2	/	-5.0	-6.4	96.7*	-70.4	+
C[C@@H]1CC[C@H]2C(=O)N3[C@@H](CC[C@@H](C)[C@@H]3c3ccc(Br)cc3)C(=O)N2[C@H]1c1ccc(Br)cc1	5.9	-1.0	27.4	-1.0	-7.0	3.9	/
CC(=O)c1sc(NC(=O)COc2ccccc2)nc1C	-4.3	0.0	6.2	-1.7	-14.5	-22.0	/
N#C/C(=C\c1ccco1)C(=O)NCC1CCCO1 (stereo not drawn)	-19.8	-5.0	6.3	3.2	3.9	-20.3	/
NC(=O)c1ccsc1NC(=O)C1CC1	2.2	/	6.1	-17.1	74.7*	-36.9	+
c1ccc(-c2nccc(-c3ccc(-n4cnc5ccccc54)cc3)n2)cc1	95.8*	10.0	-117.4	-3.8	101.8*	54.8*	i
CN(C)S(=O)(=O)c1ccc(NC(=O)C2CC3C=CC2C3)cc1 (stereo not drawn)	0.7	1.0	3.1	-1.7	0.5	-7.3	/
CCOc1cccc(C2c3c(oc4ccccc4c3=O)C(=O)N2c2ccccn2)c1 (stereo not drawn)	11.5	-1.0	-4.4	3.8	1.8	6.2	/
O=C(c1cc(-c2ccco2)on1)N1CCN(c2ccccc2)CC1	15.7	-1.0	21.0	-3.5	0.9	-34.5	/
COc1ccccc1C(=O)Oc1ccc2c(c1)O/C(=C\c1ccncc1)C2=O	37.4	14.0	22.9	-4.2	75.6*	8.3	+
O=C(CNCc1ccncc1)Nc1cc(S(=O)(=O)N2CCCCC2)ccc1Cl	34.0	-7.0	34.7	-1.1	-0.6	55.2*	/
Cc1ccc(NC(=O)COc2ccc(/C=C3/SC(=Nc4ccccc4)N(Cc4cccnc4)C3=O)cc2)cc1	9.2	-4.0	-7.7	3.7	90.3*	-11.3	+
Cc1ccc(NC(=O)CSc2ccc(-c3ccco3)nn2)cc1	-10.1	0.0	1.8	7.7	24.4	-17.9	/
O=C(O)c1ccc(Nc2ncc([N+](=O)[O-])cc2[N+](=O)[O-])cc1	6.8	-2.0	6.3	-0.4	18.2	-26.4	/
O=C1NN(c2ccccc2)C(=O)/C1=C/c1coc2ccccc2c1=O	23.6	-6.0	-1.2	-0.5	88.1*	-65.0	+
CN(C)c1ccc(NS(=O)(=O)c2cccc(Cl)c2)cc1	6.0	0.0	83.9*	18.1	36.8	-21.2	/
Cc1ccc(Nc2nc(=O)c3cc([N+](=O)[O-])ccc3s2)cc1	25.2	/	7.2	0.9	57.4*	-74.8	i

Assay outcomes from PubChem BioAssay.
